Results reported in PubChem BioAssay AID504797 (The Scripps Research Institute Molecular Screening Center, 2011).
This is one part of the list. Calls of active or inactive are those of the source. No stated cut-off is given here; in the data, active means activation above about 19%; inactive means the rest. Residues, ends and D or L forms follow the SMILES beside them.

Molecular target: cAMP-dependent protein kinase type II-beta regulatory subunit (Homo sapiens) (UniProt P31323)
Test: activators of PKA-R2B holoenzyme, confirmation, biochemical, fluorescence polarization, human (AID 504797)
Settings: PKA-R2B complex, at 11.4 µM, hits give high values

Chain of cAMP-dependent protein kinase type II-beta regulatory subunit (Homo sapiens) (P31323 whole entry, looked up): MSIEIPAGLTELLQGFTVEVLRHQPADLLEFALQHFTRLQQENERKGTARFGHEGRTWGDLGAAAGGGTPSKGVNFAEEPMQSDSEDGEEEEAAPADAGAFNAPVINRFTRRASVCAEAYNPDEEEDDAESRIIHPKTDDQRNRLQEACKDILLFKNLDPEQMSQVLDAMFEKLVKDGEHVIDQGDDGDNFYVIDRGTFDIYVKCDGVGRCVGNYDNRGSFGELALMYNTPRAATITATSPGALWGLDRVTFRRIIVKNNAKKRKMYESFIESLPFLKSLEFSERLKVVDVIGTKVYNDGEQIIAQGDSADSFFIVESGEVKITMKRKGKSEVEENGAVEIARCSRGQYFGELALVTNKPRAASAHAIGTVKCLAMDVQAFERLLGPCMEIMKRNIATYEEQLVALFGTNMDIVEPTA

activation, active:
CCCC(=O)Nc1ncnc2c1ncn2[C@@H]1O[C@@H]2OP(=O)(O)OC[C@H]2[C@H]1OC(=O)CCC 36.6%, N#Cc1ccccc1CN1C(=O)S/C(=C/c2cccn2-c2cccc(C(=O)O)c2)C1=O 19.4%

activation, inactive:
O=C(CCCN1C(=O)c2cccc3cccc(c23)C1=O)N1CCN(Cc2ccc3c(c2)OCO3)CC1 -2.59%, O=S(=O)(NCCNS(=O)(=O)c1ccccc1)c1ccccc1 4.44%, O=C(CNC(=O)c1ccccc1)NCC(=O)OCC(=O)c1ccccc1 (HELM PEPTIDE1{[O=C(c1ccccc1)[*:2]].G.G.[O=C(CO[*:1])c1ccccc1]}$$$$V2.0) 3.61%, COc1ccc(C/C(C)=N/NC(=O)c2ccncc2)cc1 0.21%, CC(C)(C)c1nnc(N/N=C/c2ccc(O)cc2)n(N)c1=O 3.54%, O=C(CN(C(=O)CCC(=O)Nc1nccs1)c1ccc(F)cc1)NCc1ccc2c(c1)OCO2 3.19%, COc1cccc(Nc2nnc(SCC(=O)N3CC(C)OC(C)C3)s2)c1 (stereo not drawn) 1.96%, COc1ccc([N+](=O)[O-])cc1C1NN=C(c2cccc3ccccc23)S1 (stereo not drawn) 1.59%, COc1ccc(CC(NC(C)=O)C(=O)NC2CCN(C(=O)c3ccc(Cl)cc3)CC2)cc1 (stereo not drawn) 2.1%, O=C(O)C1=C(C(=O)O)C2CCC1C2 -0.5%, CC(C)(C)c1ccc(C(=O)N2CCC(C(=O)N3CCCCC3)CC2)cc1 -0.14%
